Screening results as filed in PubChem.
This is a sample that favours compounds with a hit; in the whole collection about 2.4% have one here.
MEKK2 mut-MEK5 – signal of MEK5 binding to mutant human MEKK2 PB1 domain. bead flow cytometry, Alexa488-MEK5 binding to MEKK2 mutant. percent response, % at 10 µM. hit rate 0.35% among 290,000; in the data active means percent response above about 24%, passing the limit was not always enough
MEKK3 PB1 HTS – MEKK3-MEK5 PB1 interaction, increase or decrease. Q99759. bead-based flow cytometry, Alexa488-MEK5 binding to MEKK3; actives lie on both sides; 0 = blocked by unlabeled MEK5, 100 = vehicle. binding response (% of control), % at 10 µM. hit rate 1.4% among 290,000. AID 1529;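 active means binding response more than 3 SD above or below the average of its plate-row segment, actives on both sides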;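 further: Alexa488 bead fluorescence after subtracting the streptavidin-only scavenger bead signal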
Target sequence (Q99759 whole entry, looked up): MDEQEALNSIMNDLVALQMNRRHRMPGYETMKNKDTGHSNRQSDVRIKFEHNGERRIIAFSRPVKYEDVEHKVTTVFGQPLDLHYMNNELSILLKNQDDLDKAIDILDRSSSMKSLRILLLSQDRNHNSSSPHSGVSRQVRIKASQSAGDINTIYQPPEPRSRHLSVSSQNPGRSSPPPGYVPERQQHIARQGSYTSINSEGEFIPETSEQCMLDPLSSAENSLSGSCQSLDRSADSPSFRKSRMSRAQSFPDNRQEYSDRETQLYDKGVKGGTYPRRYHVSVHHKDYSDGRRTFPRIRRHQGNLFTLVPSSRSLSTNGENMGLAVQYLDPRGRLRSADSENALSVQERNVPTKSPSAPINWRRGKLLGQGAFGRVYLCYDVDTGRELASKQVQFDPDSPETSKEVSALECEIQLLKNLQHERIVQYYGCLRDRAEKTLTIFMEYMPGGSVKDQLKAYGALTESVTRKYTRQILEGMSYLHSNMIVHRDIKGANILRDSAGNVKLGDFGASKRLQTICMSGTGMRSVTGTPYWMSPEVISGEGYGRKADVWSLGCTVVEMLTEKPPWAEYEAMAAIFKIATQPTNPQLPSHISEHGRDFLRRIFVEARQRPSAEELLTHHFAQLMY
MEKK2 WT-MEK5 – raises or lowers MEK5 binding to wildtype human MEKK2 PB1 domain | Q9Y2U5 | bead flow cytometry, Alexa488-MEK5 binding to MEKK2 WT; actives lie on both sides | binding response (% of control), % at 10 µM | hit rate 1.1% among 290,000; in the data active means binding response below about 67% or above about 130%
Pf gamet viab – kills late stage P. falciparum gametocytes; P. falciparum stage V gametocytes, ATP luminescence, 24 h; inhibition, % at 10.9 µM; hit rate 0.065% among 150,000;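 active means inhibition above the mean plus 3 SD of compounds within the control limits, set per campaign, cut at about 38% in these data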;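 further: 0% = DMSO wells and 100% = medium only without gametocytes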
Arbovirus anti – antivirals against arbovirus infection | arbovirus infection cell-based antiviral screen | inhibition, % at 10 µM | hit rate 0.37% among 200,000 | AID 1251; in the data active means inhibition above about 30%
MEKK2wt confirm – raises or lowers MEK5 binding to wildtype human MEKK2, retest; shares compounds with MEKK3 PB1 HTS; binding response (% of control), % at 10 µM; bead flow cytometry, Alexa488-MEK5 binding to MEKK2 WT; actives lie on both sides; AID 1892; hit rate 2.4% among 5,900; in the data active means binding response below about 16% or above about 210%; inactive means in between
MEKK2mut confirm – signal of MEK5 binding to mutant human MEKK2, retest | hit rate 2% among 5,900 | percent response, % at 10 µM | shares compounds with MEKK3 PB1 HTS | bead flow cytometry, Alexa488-MEK5 binding to MEKK2 mutant; in the data active means percent response mostly above about 71%, no sharp cut-off; inactive means mostly below about 38%;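 further: higher means compound restores mutant binding toward wildtype level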
MEKK3 confirm – MEKK3-MEK5 PB1 inhibition, single concentration confirmation | shares compounds with MEKK3 PB1 HTS | bead flow cytometry, Alexa488-MEK5 binding to MEKK3; active compounds read low | binding response (% of control), % at 10 µM | hit rate 1.8% among 5,900 | AID 1894;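 active means binding response below 72% of control, or above a set upper limit, though filed actives all read lower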;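 further: 100% = DMSO only wells and 0% = binding blocked by excess unlabeled MEK5; lower values mean stronger disruption of MEK5 binding to MEKK3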
Active calls of the source: *; . = no result shown; [ ] = remark or other dose.

SMILES | MEKK2 mut-MEK5 | MEKK3 PB1 HTS | MEKK2 WT-MEK5 | Pf gamet viab | Arbovirus anti | MEKK2wt confirm | MEKK2mut confirm | MEKK3 confirm
CC1/C(=N/O)CC(c2ccccc2)NC1c1ccccc1 (centres undefined) | 9 | 106 | 105 | . | 3 | . | . | .
CCn1c(SCC(=O)OC)nnc1-c1c[nH]c2ccccc12 | 22 | 129* | 116 | -1 | . | 100 | 3 | 100
COc1cccc(OC)c1OC(=O)/C=C/c1ccc(C)o1 | 4 | 105 | 109 | . | . | . | . | .
Cc1c(C(=O)NNS(=O)(=O)c2ccccc2)sc(=S)n1C | 0 | 139* | 113 | -13 | -7 | 97 | -5 | 102
O=C1CSC(=S)N1c1cccnc1 | -10 | 86 | 89 | . | 3 | . | . | .
O=C(Nc1ccccc1)c1ccc(NCc2cccnc2)c(S(=O)(=O)N2CCOCC2)c1 | 7 | 123* | 129 | . | -7 | 100 | -4 | 97
O=C(N/N=C/c1ccc(OC(F)F)cc1OC(F)F)c1cccc(S(=O)(=O)N2CCOCC2)c1 | -1 | 103 | 99 | 17 | -5 | . | . | .
COc1ccc([N+](=O)[O-])cc1NC(=O)C(C)N1CCCC1 (centres undefined) | 6 | 104 | 105 | . | . | . | . | .
O=C(NC1CCCN(C2Cc3ccccc3C2)C1)c1ccc(F)cc1Cl (centres undefined) | -6 | 99 | 95 | . | . | . | . | .
COc1ccccc1Nc1cc(C(=O)N2CCc3ccccc3C2)c2ccccc2n1 | 0 | 125 | 109 | . | 12 | . | . | .
Cc1ccc(C2=NN(S(=O)(=O)c3ccccc3)C(c3ccccc3O)C2)cc1 (centres undefined) | 161* | 14*[inhibitor] | . | . | -33 | 88 | -7 | 88
Cc1noc(C)c1S(=O)(=O)Nc1ccc(O)c2c(=O)cc(-c3ccccc3Cl)oc12 | 6 | 84 | 111 | -8 | . | . | . | .
Cc1ccc(S(=O)(=O)N2CCN(C(=O)c3ccc(Br)o3)CC2)c(C)c1 | 2 | 99 | 101 | . | . | . | . | .
CC1(c2ccc(OC(F)F)cc2)NC(=O)N(CC(=O)Nc2ccc(S(N)(=O)=O)cc2)C1=O (centres undefined) | -17 | 46*[inhibitor] | 49 | 15 | -3 | 95 | -5 | 97
O=C(N/N=C/c1c[nH]c2ccccc12)c1cc(-c2ccc3ccccc3c2)n[nH]1 | 15 | 112 | 138* | -18 | -38 | 104 | -5 | 102
CCCCN1C(=O)/C(=C/C=C2\N(C)c3ccccc3C2(C)C)SC1=S | 156* | 67 | 130 | . | 0 | 36 | -58*[inhibitor] | 41*
CCc1ccc2nc(N(CCCN(C)C)C(=O)c3ccc(S(=O)(=O)N4CCCc5ccccc54)cc3)sc2c1 | 32* | 97 | 188* | . | . | 203 | 52 | 107
Cc1ccc(S(=O)(=O)N2CCCCC2)cc1NC(=O)CSc1nncn1-c1ccccc1 | 107* | 95 | . | . | 7 | 107 | 7 | 104
CN=C1SC(CC(=O)Nc2ccccc2F)C(=O)N1C (centres undefined) | 11 | 106 | 104 | . | 7 | . | . | .
CCCCCCC(C)OC(=O)Nc1cccc2ccccc12 (centres undefined) | 1 | 70*[inhibitor] | 77 | . | . | 91 | -11 | 94
CC1CN(CCCCOc2ccc(C(C)C)cc2)CC(C)O1 (centres undefined) | -15 | 2.0*[inhibitor] | 2.0*[inhibitor] | . | -12 | 104 | 4 | 103
Cc1csc(NC(=O)CN2C(=O)c3ccccc3C2=O)c1C(N)=O | 5 | 100 | 104 | -9 | . | . | . | .
N=C1/C(=C/c2cccn2-c2ccc([N+](=O)[O-])cc2)C(=O)N=C2SC=CN12 | -1 | 101 | 98 | 17 | -15 | . | . | .
Cc1nn(-c2cccc(Cl)c2)c2nc(C(F)(F)F)[nH]c(=O)c12 | -3 | 95 | 96 | -8 | 30 | . | . | .
COc1cc(NC(=O)C/C(C)=N/NC(=O)C(=O)NCCO)c(OC)cc1Cl | 12 | 107 | 110 | 22 | . | . | . | .
CCCCc1ccc(NC(=O)N[C@@H](CC(C)C)C(=O)O)cc1 | 7 | 2.0*[inhibitor] | 112 | -6 | . | 98 | -8 | 97
NC(=O)CC(NC(=O)c1cccc(Br)c1)c1ccc(NC2CCCCCCCCCCC2)c([N+](=O)[O-])c1 (centres undefined) | -6 | 91 | 85 | 13 | . | . | . | .
